Data as given in PubChem BioAssay AID624300 (Southern Research Specialized Biocontainment Screening …, 2012).
About 360 (15%) of roughly 2,400 compounds were called active.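 How the source made its calls: active means viability falls under 70% at one or more tested concentrations, taken as toxicity; inactive means viability stays over 70% at every dose.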 These entries were drawn from the full list. Entries with a potency or affinity are not part of this list.

Test: viability loss in HeLa cells – cytotoxicity control for MgcRacGAP inhibitor project, dose response (AID 624300)
Details: CellTiter-Glo luminescence, 24 h; series mostly up to 100 µM

Which outcome does the source give for `CC(=O)C[C@H]1c2cc(F)ccc2S(=O)(=O)N1c1ccc(N(C)C)cc1` here?
Its outcome is “inactive”.

With `COc1cc(OC)c(OC)cc1CN1CCN(Cc2ccc(SC)cc2)CC1` as the molecule, how does the outcome read?
The outcome was “inactive”.

With `CN1CC(=O)N(CC(=O)Nc2ccc(N(C)C)cc2)c2ccccc2C1=O` as the molecule, how does the outcome read?
The outcome was “inactive”.

With `Cc1ccccc1-c1ccc(Nc2ccc(N3CCOCC3)cc2)nn1` as the molecule, how does the outcome read?
Its outcome is “inactive”.

Which outcome does the source give for `CC1CCCC(N2CCN(C(=O)c3ccc([N+](=O)[O-])cc3)CC2)C1` (stereo unspecified) here?
The outcome was “inactive”.

For `COCCCNc1nc(=S)[nH]c2cc(OC)c(OC)cc12`, which outcome is on record?
Its outcome is “inactive”.

Which outcome does the source give for `OCCCCNc1cccc2ccccc12` here?
The outcome was “inactive”.

Which outcome does the source give for `COCCNCc1nc2sc(C)c(-c3ccccc3)c2c(=O)[nH]1` here?
The outcome was “inactive”.

For `COc1ccc(N2CCN(CC(=O)Nc3cccc(S(=O)(=O)N4CCOCC4)c3)CC2)cc1`, which outcome is on record?
The outcome was “inactive”.

Which outcome does the source give for `CCOc1cc(/C=N/NC(=O)CSc2cccc3cccnc23)ccc1O` here?
Its outcome is “inactive”.

Which outcome does the source give for `Cc1cc(-c2ccccc2)nc2c(Br)c(=O)[nH]n12` here?
The outcome was “inactive”.

For `O=C(O)c1ccccc1NS(=O)(=O)c1ccc(N/N=C/c2ccc(O)c(O)c2)c([N+](=O)[O-])c1`, which outcome is on record?
Its outcome is “inactive”.

For `COc1cc(/C=N/NS(=O)(=O)c2ccc(C)c([N+](=O)[O-])c2)ccc1O`, which outcome is on record?
Its outcome is “inactive”.

With `C[C@]12CC[C@H]3C(=CCc4cc(O)ccc43)[C@@H]1CCC2=O` as the molecule, how does the outcome read?
Its outcome is “inactive”.

Which outcome does the source give for `CC1CCC/C(=C\c2ccc(O)cc2)C1=O` (stereo unspecified) here?
Its outcome is “inactive”.

Which outcome does the source give for `CN(C)c1ccc(/C=C2/NC(=O)NC2=O)cc1` here?
The outcome was “inactive”.

For `O=C1NC(=S)NC1=Cc1ccc(O)cc1`, which outcome is on record?
Its outcome is “inactive”.

Which outcome does the source give for `CCOc1ccccc1NC(=O)C(NCC1(N2CCCCC2)CCCCC1)c1ccccc1` (stereo unspecified) here?
The outcome was “inactive”.

For `O=C(NC(=S)Nc1cccc2c(O)cccc12)c1ccco1`, which outcome is on record?
Its outcome is “inactive”.

Which outcome does the source give for `O=C(Nc1cc(Br)c(O)c(Br)c1)c1cccc(NC(=O)c2ccco2)c1` here?
The outcome was “inactive”.

Which outcome does the source give for `Brc1csc(C=Nc2ccc3c(c2)OCCOCCOCCOCCO3)c1` here?
The outcome was “inactive”.

For `CCN(CC)c1ccc(/C=N/NC(=O)OC)c(O)c1`, which outcome is on record?
Its outcome is “inactive”.

Which outcome does the source give for `Cc1ccccc1C(=O)Nc1ccc(N2CCCC2)cc1` here?
Its outcome is “inactive”.

With `COc1ccc(C(=O)/C=C/c2ccc(O)cc2)cc1` as the molecule, how does the outcome read?
The outcome was “inactive”.

For `COC(=O)c1ccc(CNC(=O)COC(=O)/C=C/c2ccc(O)c(OC)c2)cc1`, which outcome is on record?
The outcome was “inactive”.

For `COC(=O)c1ccc(NC(=S)Nc2ccc(O)cc2)cc1`, which outcome is on record?
The outcome was “inactive”.

For `COCCCNC(=S)N1CCN(Cc2ccc3c(c2)OCO3)CC1`, which outcome is on record?
The outcome was “inactive”.

For `O=C(CC(c1ccccc1)c1ccccc1)Nc1ccc(O)cc1`, which outcome is on record?
Its outcome is “inactive”.

Which outcome does the source give for `CCOC(=O)C1CCCN(C2=NC(=O)/C(=C/c3ccc(O)c(OCC)c3)S2)C1` (stereo unspecified) here?
The outcome was “inactive”.

With `CCN(CC)S(=O)(=O)c1cccc(-c2n[nH]c(=S)n2/N=C/c2ccc(OC(F)F)cc2)c1` as the molecule, how does the outcome read?
Its outcome is “inactive”.

Which outcome does the source give for `Nc1ccc(N2CCCC2)c(S(=O)(=O)Nc2cccc(C(F)(F)F)c2)c1` here?
Its outcome is “inactive”.

Which outcome does the source give for `COc1ccc2c(c1)-c1nc(/N=C/c3c(O)ccc4ccccc34)sc1CC2` here?
The outcome was “inactive”.

Which outcome does the source give for `O=C(CN1C(=O)c2ccccc2S1(=O)=O)c1ccc(O)c(O)c1` here?
The outcome was “inactive”.

Which outcome does the source give for `C=CCn1c(SCC(=O)c2ccc(O)c(O)c2)nnc1-c1cccc(Cl)c1` here?
Its outcome is “inactive”.

For `CC1Cc2ccccc2N1C(=O)CNCCCN(C)C` (stereo unspecified), which outcome is on record?
Its outcome is “inactive”.

Which outcome does the source give for `CN(C)C(=S)N=c1ssc(=S)n1Cc1ccccc1` here?
Its outcome is “inactive”.

With `COc1ccc(NC2CCCN(C(=O)c3csc(C)n3)C2)cc1` (stereo unspecified) as the molecule, how does the outcome read?
Its outcome is “inactive”.

Which outcome does the source give for `C#CCOCCOCCOCCNc1nc(N2CCN(C(=O)[C@H](CCCCN)n3cc(CN)nn3)CC2)nc(N2CCN(C(=O)[C@H](CCC(=O)O)n3cc([C@@H](N)CCCCN)nn3)CC2)n1` here?
The outcome was “inactive”.

With `C#CCOCCOCCOCCNc1nc(N2CCN(C(=O)[C@H](CCCCN)n3cc(CN)nn3)CC2)nc(N2CCN(C(=O)[C@H](CCCCN)n3cc(CN)nn3)CC2)n1` as the molecule, how does the outcome read?
Its outcome is “inactive”.

With `Cc1ccc(CCNc2ccc3ccccc3c2)cn1` as the molecule, how does the outcome read?
Its outcome is “inactive”.

With `COc1cc(/C=C/CN2CCN(CCC(C)C)C(CCO)C2)ccc1O` (stereo unspecified) as the molecule, how does the outcome read?
The outcome was “inactive”.

Which outcome does the source give for `Nc1ccccc1Sc1ccc(C(=O)c2ccccc2C(=O)O)cc1[N+](=O)[O-]` here?
The outcome was “inactive”.

Which outcome does the source give for `COc1ccc(NC2CCCN(C(=O)CCc3cn[nH]c3)C2)cc1` (stereo unspecified) here?
Its outcome is “inactive”.

With `COc1cccc(C(=O)Nc2cc3c(cc2N2CCCC2)n(C)c(=O)n3C)c1` as the molecule, how does the outcome read?
Its outcome is “inactive”.

With `CCn1c(=O)n(CC)c2cc(N3CCCC3)c(NC(=O)c3ccccc3)cc21` as the molecule, how does the outcome read?
Its outcome is “inactive”.

Which outcome does the source give for `CN=Cc1cc(-c2ccccc2)sc1O` here?
Its outcome is “inactive”.

For `COc1cc(/C=N/NC(=O)C(C)Nc2n[nH]c(=O)[nH]c2=O)ccc1O` (stereo unspecified), which outcome is on record?
Its outcome is “inactive”.

For `COc1ccc(CN2CCN(c3ccccn3)CC2)c(OC)c1C`, which outcome is on record?
Its outcome is “inactive”.

Which outcome does the source give for `COc1ccccc1OCC#CCn1ccnc1` here?
Its outcome is “inactive”.

For `COc1cc(C2C(=O)c3ccccc3C2=O)ccc1O`, which outcome is on record?
Its outcome is “inactive”.

Which outcome does the source give for `COc1cc(/C=N/N2C(=O)c3ccccc3C2=O)ccc1O` here?
The outcome was “inactive”.

For `Oc1ccc(/C=N/NC(=S)NCCN2CCOCC2)c(O)c1`, which outcome is on record?
Its outcome is “inactive”.

With `Clc1ccc(CNc2ccc(N3CCN(Cc4ccccc4)CC3)cc2)cc1` as the molecule, how does the outcome read?
The outcome was “inactive”.

Which outcome does the source give for `CC(=O)N1CCN(c2ccc(NCc3ccc(F)cc3)cc2)CC1` here?
The outcome was “inactive”.

With `CSCCOC(=O)C1=C(C)Nc2ccc(C)cc2S1` as the molecule, how does the outcome read?
Its outcome is “inactive”.

Which outcome does the source give for `COc1cc(/C=N/n2c(-c3cc(C)[nH]n3)n[nH]c2=S)cc(OC)c1O` here?
The outcome was “inactive”.

Which outcome does the source give for `COc1cc(OC)c2cc[nH]c2c1` here?
The outcome was “inactive”.

With `COc1cc(C=C2C(=O)c3ccccc3C2=O)cc(OC)c1OC` as the molecule, how does the outcome read?
The outcome was “inactive”.

Which outcome does the source give for `C[n+]1c(-c2ccccc2)cc2c(=Cc3ccc([N+](=O)[O-])cc3)c3ccccc3n21` here?
Its outcome is “inactive”.

For `CCOC(=O)c1sc(=S)[nH]c1C`, which outcome is on record?
The outcome was “inactive”.

With `c1cc(CNc2ccc3c(c2)OCO3)ccn1` as the molecule, how does the outcome read?
Its outcome is “inactive”.

Which outcome does the source give for `COc1cccc(CN2CCN(Cc3cccc(Oc4ccccc4)c3)CC2)c1OC` here?
Its outcome is “inactive”.

With `CC1(C)CC(=O)C(C(C2=C(O)CC(C)(C)CC2=O)c2cccs2)C(=O)C1` (stereo unspecified) as the molecule, how does the outcome read?
The outcome was “inactive”.

For `COc1ccccc1NS(=O)(=O)c1cc(N)ccc1N1CCCC1`, which outcome is on record?
The outcome was “inactive”.

With `Cc1sc2ncnc(N/N=C/c3ccc(O)cc3)c2c1C` as the molecule, how does the outcome read?
Its outcome is “inactive”.

Which outcome does the source give for `COc1ccc(/C=N/Nc2ccccn2)cc1O` here?
Its outcome is “inactive”.

Which outcome does the source give for `COc1cc(/C=C/C(=O)OCC(=O)Nc2ccc(S(=O)(=O)N3CCCC3)cc2)ccc1O` here?
Its outcome is “inactive”.

With `CNC(=S)N/N=C/c1ccc(N2CCOCC2)s1` as the molecule, how does the outcome read?
Its outcome is “inactive”.

With `NC(=O)N/N=C/c1ccc(N2CCOCC2)s1` as the molecule, how does the outcome read?
The outcome was “inactive”.

With `COc1cc(/C=N/n2cnnc2)ccc1OC(=O)c1ccncc1` as the molecule, how does the outcome read?
The outcome was “inactive”.

With `CSc1nc(=S)c2[nH]c(=S)[nH]c2[nH]1` as the molecule, how does the outcome read?
The outcome was “inactive”.
